In PubChem BioAssay (EPA / NIEHS):
Records with an inconclusive call do not appear. The source made the active and inactive calls. Rule for the calls: active = hit-call score of the fitted dose curve at least 0.9, where 1 is the maximum; inconclusive = response in the unintended direction; inactive = score below 0.9.

Molecular target: Nuclear receptor subfamily 1 group I member 2 (Homo sapiens) (UniProt O75469)
Experiment: ATG_PXR_TRANS: Attagene TRANS-FACTORIAL HepG2 Assay for human Pregnane X Receptor (PXR) (AID 2283008)
Procedure, shortened: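 HepG2 cells transiently transfected with multiple reporter units, here a PXR-GAL4 chimera driving a GAL4-UAS reporter; 24 h compound exposure. Reporter mRNA measured by RT-PCR, FAM labelling and capillary electrophoresis; gain of signal fitted against DMSO baseline.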

Sequence of Nuclear receptor subfamily 1 group I member 2 (Homo sapiens) (O75469 whole entry, looked up): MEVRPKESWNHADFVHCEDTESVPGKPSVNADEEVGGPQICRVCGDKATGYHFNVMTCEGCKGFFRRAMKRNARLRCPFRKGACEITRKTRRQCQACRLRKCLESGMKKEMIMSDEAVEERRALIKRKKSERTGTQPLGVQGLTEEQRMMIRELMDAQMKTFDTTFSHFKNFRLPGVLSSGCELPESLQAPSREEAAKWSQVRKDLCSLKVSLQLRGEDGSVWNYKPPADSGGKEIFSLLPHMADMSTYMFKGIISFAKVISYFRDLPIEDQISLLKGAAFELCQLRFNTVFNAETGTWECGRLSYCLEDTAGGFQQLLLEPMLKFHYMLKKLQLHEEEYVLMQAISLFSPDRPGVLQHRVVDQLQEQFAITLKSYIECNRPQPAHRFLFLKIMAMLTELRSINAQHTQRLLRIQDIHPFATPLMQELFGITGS

| SMILES | AC50 | outcome |
| --- | --- | --- |
| CC(C)[C@H](C(=O)OC(C#N)c1cccc(Oc2ccccc2)c1)c1ccc(OC(F)F)cc1 (some centres undefined) | 0.693 µM (active) | – |
| CCCCS(=O)(=O)Cl | – | inactive |
| Nc1ccc(Br)cc1 | – | inactive |
| CC(C)(C)c1ccc(CCOc2ncnc3ccccc23)cc1 | – | inactive |
| Cc1cc(SCc2sc(-c3ccc(C(F)(F)F)c(F)c3)nc2C)ccc1OCC(=O)O | 2.05 µM (active) | – |
| Brc1ccc(Oc2c(Br)cc(Br)cc2Br)c(Br)c1 | – | inactive |
| C=CC(=O)NC(C)(C)CC(C)=O | – | inactive |
| C[N+](C)(C)Cc1ccccc1 | – | inactive |
| [F][Sn]([c]1ccccc1)([c]1ccccc1)[c]1ccccc1 | – | inactive |
| C=CCc1ccccc1O | – | inactive |
| ClCCCCl | – | inactive |
| CC(O)(CS(=O)(=O)c1ccc(F)cc1)C(=O)Nc1ccc(C#N)c(C(F)(F)F)c1 (centres undefined) | – | inactive |
| OC(c1ccc(Cl)cc1)(c1ccc(Cl)cc1)c1cccnc1 | – | inactive |
| CCCCCCCCCCCCOS(=O)(=O)O | – | inactive |
| CN(N=O)C(N)=O | – | inactive |
| CN(N=O)c1ccc([N+](=O)[O-])cc1 | 19.8 µM (active) | – |
| NNCCO | – | inactive |
| CS(=O)(=O)c1ccc(C(=O)C2C(=O)CCCC2=O)c(Cl)c1COCC(F)(F)F | – | inactive |
| CCOC(=O)OC1=C(c2cc(C)ccc2C)C(=O)NC12CCC(OC)CC2 (centres undefined) | – | inactive |
| CCOc1cc(C=O)ccc1O | – | inactive |
| Clc1cnc(Oc2ccc(Oc3ncc(Cl)cc3Cl)cc2)c(Cl)c1 | 7.48 µM (active) | – |
| CC(C)(C#N)N=NC(C)(C)C#N | – | inactive |
| N#CS | – | inactive |
| Nc1ccc(-c2ccccc2)cc1 | – | inactive |

Molecular target: human Retinoic Acid Receptor gamma (RARg), RARG (gene 5916) (UniProt P13631)
Experiment: ATG_RARg_TRANS: Attagene TRANS-FACTORIAL HepG2 Assay for human Retinoic Acid Receptor gamma (RARg) (AID 2283009)
Procedure, shortened: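 HepG2, RARg-GAL4 TRANS system, 24 h exposure; reporter mRNA by RT-PCR + CE fluorescence; increase over DMSO.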

Sequence of human Retinoic Acid Receptor gamma (RARg), RARG (gene 5916) (P13631 whole entry, looked up): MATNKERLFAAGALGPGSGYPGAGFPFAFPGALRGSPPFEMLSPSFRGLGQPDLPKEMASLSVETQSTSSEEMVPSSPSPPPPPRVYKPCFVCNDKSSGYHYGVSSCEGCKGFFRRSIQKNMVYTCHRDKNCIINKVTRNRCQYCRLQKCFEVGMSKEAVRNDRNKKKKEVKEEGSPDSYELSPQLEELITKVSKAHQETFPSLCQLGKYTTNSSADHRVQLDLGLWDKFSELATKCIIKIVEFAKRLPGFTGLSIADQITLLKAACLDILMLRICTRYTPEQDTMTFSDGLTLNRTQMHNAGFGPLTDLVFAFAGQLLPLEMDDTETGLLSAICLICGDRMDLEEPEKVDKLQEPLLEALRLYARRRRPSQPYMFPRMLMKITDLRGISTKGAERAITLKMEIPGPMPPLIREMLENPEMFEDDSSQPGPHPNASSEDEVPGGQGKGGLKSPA

| SMILES | outcome |
| --- | --- |
| CC(C)(c1ccccc1)c1cc(-n2nc3ccccc3n2)c(O)c(C(C)(C)c2ccccc2)c1 | inactive |
| CC(O)(CS(=O)(=O)c1ccc(F)cc1)C(=O)Nc1ccc(C#N)c(C(F)(F)F)c1 (centres undefined) | inactive |
| CN(C)[C@@H]1C(=O)C(C(N)=O)=C(O)[C@@]2(O)C(=O)C3=C(O)c4c(O)ccc(Cl)c4[C@@](C)(O)[C@H]3C[C@@H]12 | inactive |
| CN(N=O)C(N)=O | inactive |
| CC1(C)COP(Oc2ccccc2)OC1 | inactive |

Molecular target: human RAR-related Orphan Receptor beta (RORb), RORB (gene 6096) (UniProt Q92753)
Experiment: ATG_RORb_TRANS: Attagene TRANS-FACTORIAL HepG2 Assay for human RAR-related Orphan Receptor beta (RORb) (AID 2283010)
Procedure, shortened: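 In this TRANS-format test, human HepG2 cells express chimeric NR-Gal4 fusion proteins driving GAL4-UAS reporters. After 24 h dosing, reporter transcripts are measured by fluorescent RT-PCR/capillary electrophoresis, with DMSO as negative control.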

Sequence of human RAR-related Orphan Receptor beta (RORb), RORB (gene 6096) (Q92753 whole entry, looked up): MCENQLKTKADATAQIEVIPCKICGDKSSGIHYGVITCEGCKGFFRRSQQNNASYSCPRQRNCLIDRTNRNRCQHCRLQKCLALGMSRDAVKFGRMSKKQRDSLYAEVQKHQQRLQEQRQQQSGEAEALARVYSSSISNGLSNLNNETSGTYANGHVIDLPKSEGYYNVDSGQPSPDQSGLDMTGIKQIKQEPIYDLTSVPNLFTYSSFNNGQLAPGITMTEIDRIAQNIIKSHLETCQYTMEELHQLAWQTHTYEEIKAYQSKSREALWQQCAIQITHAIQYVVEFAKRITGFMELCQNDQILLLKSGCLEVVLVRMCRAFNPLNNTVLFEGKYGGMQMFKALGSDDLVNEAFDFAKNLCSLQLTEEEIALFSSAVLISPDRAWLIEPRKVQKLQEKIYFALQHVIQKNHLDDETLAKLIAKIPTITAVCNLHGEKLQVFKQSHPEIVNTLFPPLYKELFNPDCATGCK

| SMILES | outcome |
| --- | --- |
| CCCCS(=O)(=O)Cl | inactive |
| Nc1ccc(Br)cc1 | inactive |
| O=[N+]([O-])c1ccc(Cl)c([N+](=O)[O-])c1 | inactive |
| Brc1ccc(Oc2c(Br)cc(Br)cc2Br)c(Br)c1 | inactive |
| CCCCN(CCCCO)N=O | inactive |
| C=CC(=O)NC(C)(C)CC(C)=O | inactive |
| O=[N+]([O-])c1cc([As](=O)(O)O)ccc1O | inactive |
| CNC(=O)O/N=C/C(C)(C)S(C)(=O)=O | inactive |
| CC(=Cc1ccccc1)[N+](=O)[O-] | inactive |
| CCCCCCCCCCCCOS(=O)(=O)O | inactive |
| CCOC(=O)OC1=C(c2cc(C)ccc2C)C(=O)NC12CCC(OC)CC2 (centres undefined) | inactive |
| CCOc1cc(C=O)ccc1O | inactive |
| Clc1cnc(Oc2ccc(Oc3ncc(Cl)cc3Cl)cc2)c(Cl)c1 | inactive |
| N#CS | inactive |
| Nc1ccc(-c2ccccc2)cc1 | inactive |
